Here are results for 40 molecules from PubChem BioAssay (NCATS).

Results filed as inconclusive are left out. Unmarked numbers belong to inactive results. Active and inactive are the calls of the source. Calls come from the whole dose curve; as a rule, active = well fitted inhibition curve with a large enough effect; inconclusive = small, poorly fitted or top-dose-only effect; inactive = flat fitted curve, though single readings scatter.
% is set by controls: 0 for no effect and ±100 for the full control effect; potency is the fitted concentration of half-maximal effect.

This test has as its system HEK293. The test is described as follows: Cytotoxic Profiling of Annotated Libraries Using Quantitative High-Throughput Screening (AID 1296008). Note: nearly all actives have a fitted effect of over 60% in size. Particulars: Five cell lines viability, CellTiter-Glo ATP luminescence, 48-72 h; max response: hits give low values. From the text:
Cell-based phenotypic screening is a commonly used approach to discover biological pathways, novel drug targets, chemical probes and high-quality hit-to-lead molecules. Many hits identified from high-throughput screening campaign are ruled out through a series of follow-up potency, selectivity/specificity, and cytotoxicity assays. Prioritization of molecules with little or no cytotoxicity for a more in-depth downstream evaluation influence the future direction of projects, so cytotoxicity profiling of the screening libraries at early stage is essential for increasing the likelihood of candidate success. […] For the annotated library, we also examined the primary targets and mechanistic pathways regularly associated with cell death. To our knowledge, this is the first study to use high-throughput screening to profile large libraries for cytotoxicity assessment in both normal and cancer cell lines. In summary, the results generated here constitutes a valuable resource for the scientific community and provides insight on identifying cytotoxic compounds with particular mechanisms of action, and prioritizing compounds with suitable cytotoxicity profile for further evaluation.
A pintool (Kalypsys) was used to transfer 23 nL of compound solution to the 1536-well assay plates. After 48 or 72 hr incubation at 37 degree Celsius, 5% CO2 and 95% humidity, 2.5 uL of CellTiter-Glo (Promega) was dispensed into each well using a dispenser (Aspect Automation, St. Paul, MN) with solenoid valves (Lee Valves, Westbrook CT). Plates were left at room temperature for 10 min before imaging the ATP-coupled luminescence using a ViewLux microplate imager (PerkinElmer, Waltham, MA).
(In ATP-based viability assays light output follows the ATP content of the culture.)
Regarding `On1ncc(C2CCNCC2)c1-c1cccc(-c2ccccc2)c1`, the max response is -1.77%. The same measure, in the same setting: under `CC1(C)CC[C@]2(C(=O)O[C@@H]3O[C@H](CO)[C@@H](O)[C@H](O)[C@H]3O)CC[C@]3(C)C(=CCC4[C@@]5(C)CC[C@H](OC6OC(C(=O)O)C(OC7OC(CO)C(O)C(O)C7O)C(O)C6O)C(C)(C)C5CC[C@]43C)C2C1` (stereo not given in full) stands 3.09%.

Take `COc1ccc(C2COc3cc(O)ccc3C2)c(O)c1OC` (stereo not given): the max response is -9.14%. Same read-out and setting: under `O=C(Nc1ccccc1)Nc1ccc(-c2ccc(C(=O)C3CCCC3C(=O)O)cc2)cc1` (stereo not given) stands -9.05%. For the molecule `CC1CCC2(C)CCC3(C)C(=CCC4C5(C)CCC(O)C(C)(C(=O)O)C5CCC43C)C2C1C` (stereo not given), the max response is -6.34%.

Consider `Cc1cn(C[C@H](N)C(=O)O)c(=O)n(Cc2ccsc2C(=O)O)c1=O`, for which the max response is -7.52%.

Regarding `C[C@H]1CC[C@@]2(OC1)O[C@H]1CC3C4CC[C@H]5C[C@@H](O)CC[C@]5(C)C4CC(=O)[C@]3(C)[C@H]1[C@@H]2C` (stereo not given in full), the max response is -2.47%. Still for that read-out and setting: under `CC(=O)OC1C(O)C(C)(O)C(/C=C/C(=O)O)C2(C)CCCC(C)(C)C12` (stereo not given) stands 0.298%. Still for that read-out and setting: under `COc1ccc2[nH]c(S(=O)Cc3ncc(C)c(OC)c3C)nc2c1` (stereo not given) stands 3.04%. On to `COc1cc(C[C@@]2(O)CO[C@@H](c3ccc(O[C@@H]4O[C@H](CO)[C@@H](O)[C@H](O)[C@H]4O)c(OC)c3)[C@H]2CO)ccc1O`, for which the max response was 0.509%. Take `Nc1ncnc2c1c(COc1cccc(Cl)c1)nn2C1CCOCC1`: the max response is -4.69%. Consider `C=C[C@]1(C)C[C@@H](OC(=O)CSC2C[C@H]3CC[C@@H](C2)N3C)[C@]2(C)[C@H](C)CC[C@]3(CCC(=O)[C@H]32)[C@@H](C)[C@@H]1O` (stereo not given in full), for which the Potency was 1460 nM (active). Regarding `CC(C)=C1CC2[C@](C)(CC[C@@H](OC(=O)C3(C)OC3C)[C@@]2(C)O)CC1=O` (stereo not given in full), the max response is 4.03%.

Turning to `COc1cc(O)c2c(c1)C1(OC2=O)C(C)=CC(=O)C1O` (stereo not given), the max response was -12.8%. On the same count and under the same terms, then `C[C@H](O)C(O)(C(=O)OCc1ccccc1NC(=O)CCC(N)C(=O)O)[C@H](C)O` (stereo not given in full), with -11.8%.

`COc1cc(C(=O)OC[C@@]2(O)CO[C@@H](O[C@H]3[C@H](Oc4ccc(O)cc4)O[C@H](CO)[C@@H](O)[C@@H]3O)[C@@H]2O)cc(OC)c1O`: the max response is -3.3%. In the case of `COc1cc2c(cc1O)CC(O)(CO)C(CO)C2c1ccc(OC2OC(CO)C(O)C(O)C2O)c(OC)c1` (stereo not given), the max response was -0.898%. On the same count and under the same terms, then `O=C(c1ccc(Cl)c([N+](=O)[O-])c1)N1CCN(c2ccccc2F)CC1`, with 0.0452%; and `COCc1c(O)c(C(=O)O)c(C)c2c1OC(=O)c1c(C)cc(O)c(CO)c1O2`, with -3.82%; and `C=C1CC2C3(C)C(O)CC(=O)C(C)(C)C3C(O)C(OC(C)=O)C2(C)C2C(=O)OC(C)(C(=O)OC)C(=O)C12C` (stereo not given), with -2.76%. On the same count and under the same terms, under `CC/C=C/C(O)C(O)C1=C(C)C(=O)C2(O1)C(=O)NC(OC)(C(=O)c1ccccc1)C2O` (stereo not given) stands 2.1%. The same measure, in the same setting: under `CCCC(=O)Nc1cccc(NC(=O)c2ccccc2Br)c1` stands -4.38%; under `C=C1[C@H](OC(C)=O)[C@H]2[C@@H](OC(C)=O)C(C)C[C@]2(OC(C)=O)C(=O)[C@H](C)/C=C/C(C)(C)C(=O)[C@H](OC(=O)C(C)C)[C@H]1OC(C)=O` (stereo not given in full), -3.57%. Take `CC1CCC23COC(=O)C2=CC(O)CC3C1(C)CCc1ccoc1` (stereo not given): the molecule was called inactive. As for `CC1(C)CC(NC(=O)C(=O)Nc2ccc(Cl)cc2)CC(C)(C)N1`, the max response is -2.65%. The same measure, in the same setting: then `O=C(/C=C/N1C[C@@H]2C[C@@H]1CN2c1ccccn1)c1ccccc1O`, with 4.78%; and `C=CC(C)(O)C1CC2C3(C)CCCC(C)(C)C3C(O)C(O)C2(C)O1` (stereo not given), with 3.38%; and `C=C(C)[C@@H]1CC[C@]2(C(=O)O)CC[C@]3(C)C(CCC4[C@]5(C)C(CC[C@]43C)C(C)(C)[C@@H](O)[C@@H]5C(=O)O)C12` (stereo not given in full), with -0.322%. On the same count and under the same terms, under `CC1=COC(OC2OC(CO)C(O)C(O)C2O)C2C(CO)CC(OC(=O)/C=C/c3ccc(O)cc3)C12` (stereo not given) stands 0.352%. The same measure, in the same setting: under `COc1c2c(c(C)c3c1C(=O)OC3)OC1(C)CC(O)C34OC(OC)(CCC3(C)C1C2)OC4(C)CO` (stereo not given) stands -8.39%; under `OC[C@H]1O[C@@H](OCc2ccccc2)[C@H](O[C@@H]2OC[C@@H](O)[C@H](O)[C@H]2O)[C@@H](O)[C@@H]1O`, 0.407%; under `O=C(Nc1ccc(N2CCC(C(=O)N3CCOCC3)CC2)cc1)c1cnc(Oc2ccccc2)nc1`, -17.8%. Regarding `C=C1CC[C@H]2[C@@](C)(CCC(O)[C@@]2(C)CO)[C@@H]1/C=C/C(=C\C(=O)O)C(=O)O` (stereo not given in full), the max response is -0.745%. For the molecule `O=C(CCc1ccccc1)c1c(O)c([C@@H]2O[C@H](CO)[C@@H](O)[C@H](O)[C@H]2O)c(O)c([C@@H]2O[C@H](CO)[C@@H](O)[C@H](O)[C@H]2O)c1O`, the max response is 0.0644%. On the same count and under the same terms, then `O=C(NCCN1CCCC1)c1cc(-c2ccc(CN3CCOCC3)cc2)nc2ccc(F)cc12`, with 2.05%; and `CC1(C)CC[C@]2(C(=O)O[C@@H]3O[C@H](CO)[C@@H](O)[C@H](O)[C@H]3O)CC[C@]3(C)C(=CCC4[C@@]5(C)C[C@H](O)[C@H](O[C@@H]6OC[C@@H](O)[C@H](O)[C@H]6O)[C@@](C)(CO)C5CC[C@]43C)C2C1` (stereo not given in full), with -6.93%. For the molecule `COC(=O)C(CC1(O)c2ccccc2N2C(=O)C(C)(C)N(O)C21)n1cnc2ccccc2c1=O` (stereo not given), the max response was 3.97%. For `C/C(=C/CO)CC[C@H]1[C@]2(C)C[C@H](O)CC(C)(C)[C@H]2CC[C@]1(C)O`, the max response is 4.37%. Same read-out and setting: then `COc1ccc(-c2ccn(CC[C@](C)(C(=O)NO)S(C)(=O)=O)c(=O)c2)c(F)c1`, with -10.7%. Same read-out and setting: then `CC1CC=C2C1CC1(O)C(=O)CC2(C)C1(C)CO` (stereo not given), with -7.63%.
